# This is a sample that favours compounds with a hit; in the whole collection about 1.2% have one here.
# RGS16-Gao = modulates binding between human RGS16 and Galphao. O15492+P09471. bead-based flow cytometry RGS16-Galphao binding, fluorescence; actives lie on both sides. 220,000 tested, 0.38% active. binding response (% of control), % at 10 µM. AID 1441; call rule not given here;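 also: Galphao activated by GDP with aluminum fluoride before binding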
# Target sequence (O15492 whole entry, looked up): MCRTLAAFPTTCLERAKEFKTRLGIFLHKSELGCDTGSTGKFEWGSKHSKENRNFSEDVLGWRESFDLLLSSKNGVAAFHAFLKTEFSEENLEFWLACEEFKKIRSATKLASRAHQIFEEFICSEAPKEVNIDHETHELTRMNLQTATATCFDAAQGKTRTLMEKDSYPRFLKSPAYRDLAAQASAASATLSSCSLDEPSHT
# Target sequence (P09471 whole entry, looked up): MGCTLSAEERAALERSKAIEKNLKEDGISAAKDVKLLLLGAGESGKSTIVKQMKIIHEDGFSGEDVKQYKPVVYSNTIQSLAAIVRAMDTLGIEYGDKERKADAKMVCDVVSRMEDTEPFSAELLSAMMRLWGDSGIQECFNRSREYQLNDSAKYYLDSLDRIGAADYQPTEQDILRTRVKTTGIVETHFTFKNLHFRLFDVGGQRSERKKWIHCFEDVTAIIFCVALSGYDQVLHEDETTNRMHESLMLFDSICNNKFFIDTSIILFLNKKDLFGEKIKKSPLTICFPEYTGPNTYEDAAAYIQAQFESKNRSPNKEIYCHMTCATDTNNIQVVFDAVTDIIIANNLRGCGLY
# Avidin fluor = compound fluoresces at 488/530 nm on avidin beads | fluorescence (KMESF) at 10 µM | 220,000 tested, 0.38% active | compound fluorescence 488/530 nm, flow cytometry; stronger effect = higher value; in the data active = fluorescence above about 47
# RGS8-Gao reg = human RGS8-Galphao interaction regulation. P09471. multiplexed bead flow cytometry, RGS8-Galphao binding; actives lie on both sides. response (percent of control binding), % at 10 µM. 220,000 tested, 0.34% active; in the data active = response below about 60% or above about 140%; inactive = in between;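 also: Galphao activated as the GDP aluminium fluoride complex binding bead-coupled RGS8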
# Target sequence (P09471 whole entry, looked up): as above
# RGS7-Gao = regulators of human RGS7-Galphao interaction | Multiplexed bead flow cytometry, RGS7-Galphao binding; actives lie on both sides | 220,000 tested, 0.35% active | P09471 | binding response (% of control), % at 10 µM; in the data active = binding response below about 49% or above about 150%; inconclusive = no clear call, values can overlap the other calls; inactive = in between;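 also: fluorescent Galphao held in activated GDP-AlF4 state binding bead-coupled RGS7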
# GSH bead fluor = compound fluoresces at 488/530 nm on GSH beads; 190,000 tested, 0.25% active; fluorescence (KMESF) at 10 µM; GSH beads flow cytometry, compound fluorescence 488/530 nm; stronger effect = higher value; in the data active = fluorescence above about 89;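 also: glutathione beads carrying GST-tagged Bcl family fusion proteins plus one bare bead set; values are compound well signal with DMSO vehicle wells as background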
# RGS4-Gao reg = human RGS4-Galphao interaction regulation; Multiplexed bead flow cytometry, RGS4-Galphao binding; actives lie on both sides; binding response (% of control), % at 10 µM; 220,000 tested, 0.33% active; AID 1415; in the data active = binding response below about 49% or above about 150%; inactive = in between;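 also: fluorescent Galphao activated with aluminum fluoride binding bead-coupled RGS4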
# An asterisk follows results filed as active; ? = inconclusive; · = not tested or not shown; [ ] = another dose, or the depositor's remark.
SMILES,RGS16-Gao,Avidin fluor,RGS8-Gao reg,RGS7-Gao,GSH bead fluor,RGS4-Gao reg
COC(=O)Cc1ccc(NC(=S)NNC(=O)c2ccccc2Br)cc1,113.9,3,103.5,102.5,8,104.1
CCCCc1c(C)nc2ccc(C(=O)OCC)cc2c1Cl,100.5,10,99.5,97.5,12,100.9
CCOc1ccc2[nH]c(=O)c(C(c3nnnn3C3CCCCC3)N3CCN(CC)CC3)cc2c1 (stereo unspecified),172.0,76*,114.2,132.3,54,145.8
CC(C)(C)C(=O)Nc1nc2ccc(S(C)(=O)=O)cc2s1,101.2,25,99.4,100.1,8,100.8
CC1CCCC(NC(=O)C2CCN(S(=O)(=O)N3CCCCC3)CC2)C1C (stereo unspecified),107.0,10,102.1,?,18,103.6
Cc1cc(Oc2ccc([N+](=O)[O-])cc2)nc(N2CCOCC2)n1,98.2,6,99.2,?,·,96.2
O=C(NCCc1ccncc1)Nc1cccc(Cl)c1,89.3,7,93.5,83.6,6,87.3
CCCCN1C(=O)c2ccc(C(=O)Nc3c(N)n(CCCC)c(=O)n(C)c3=O)cc2C1=O,100.7,8,100.7,102.9,271*,106.7
CCCC(=O)c1ccc(O)cc1O,90.2,8,90.1,?,·,93.1
CCOc1ccc(Cn2c(=O)sc3ccccc32)cc1OC,104.6,8,105.6,?,·,104.9
Cc1ccc(NC(=O)CS(=O)CC(=O)NC(C)CCc2ccco2)cc1Cl (stereo unspecified),97.8,72*,96.6,115.6,26,97.3
COc1ccc(NC(=O)CCN2CCN(S(=O)(=O)c3ccc(OC)cc3)CC2)cc1,106.7,10,100.0,96.8,11,101.3
Cc1ccc(C)c(OCC(=O)N/N=C/c2c(C)nn(-c3ccccc3)c2Cl)c1,105.2,56*,99.6,109.1,14,105.4
NC(=O)c1cccc(CC(=O)c2ccccc2)c1,84.2,6,87.6,?,·,85.7
CSc1nsc(/C=C/Nc2ccc(O)cc2C)c1C#N,109.7,28,104.1,102.6,16,101.1
Cc1cccc(C(=O)NC(NCc2ccco2)C(Cl)(Cl)Cl)c1 (stereo unspecified),41.5,2,56.9*,44.1*,26,48.8*
Cc1ccccc1-n1nc(C(=O)O)c(C)c(C#N)c1=O,119.8,7,105.9,109.2,255*,111.0
CCCCCCc1cc2cc(-c3nnc(-c4ccccc4OC)o3)c(=O)oc2cc1O,108.5,5,101.5,92.7,248*,88.0
CCCC(C(=O)NC(C)(C)C)N(C(=O)c1snc(C(N)=O)c1N)c1ccc2c(c1)OCCO2 (stereo unspecified),108.5,47*,101.5,136.5,11,116.3
S=c1[nH]nc(-c2ccccc2Cl)n1CC1CCCO1 (stereo unspecified),103.9,52*,101.1,110.3,30,102.5
CCN1CCN(CC(=O)N2CCCC(C(=O)c3ccc(Oc4ccccc4)cc3)C2)CC1 (stereo unspecified),101.6,13,99.8,96.3,12,99.6
COc1ccccc1C(=O)Nc1nnc(SCC(=O)Nc2ccc3c(c2)oc2ccccc23)s1,110.5,14,102.5,102.3,811*,100.0
CCN(CC)CCN1C(=O)c2ccccc2NC1c1ccc(F)cc1 (stereo unspecified),102.0,37,100.7,99.8,25,98.9
O=C(NCc1cccnc1)c1ccc(COc2ccc(Cl)cc2Cl)o1,101.0,10,98.8,99.0,19,101.1
CN1CC(=O)N(CCOc2ccccc2)C1=O,107.3,8,100.5,99.0,263*,101.6
SMILES,RGS16-Gao,Avidin fluor,RGS8-Gao reg,RGS7-Gao,GSH bead fluor,RGS4-Gao reg
COc1cc(C(F)(F)F)nc(-c2ccccn2)n1,104.0,11,101.8,?,18,101.3
CCOc1ccc2nc(NC(=O)c3cccc(-c4cc5ccccc5oc4=O)c3)sc2c1,145.3,74*,105.1,106.2,13,115.1
CCOc1ccc(C2CC(=O)N(Nc3ccc([N+](=O)[O-])cc3[N+](=O)[O-])C2=O)cc1 (stereo unspecified),104.7,7,103.8,?,·,104.1
Cc1nc([N+](=O)[O-])c(Br)n1CC(=O)c1ccc2ccccc2c1,104.2,50*,100.7,108.1,38,98.3
O=C1CNC(=S)N1CCOc1ccccc1,99.3,7,98.8,?,·,95.0
NNC(=O)CCC(=O)Nc1ccccc1,104.0,9,99.4,?,13,101.5
CCN(C(=O)COC(=O)c1nn(-c2ccccc2)c(=O)c2ccccc12)C1CCS(=O)(=O)C1 (stereo unspecified),99.7,8,100.8,?,·,96.9
CC1(c2ccccc2)NC(=O)N(CCOc2ccccc2)C1=O (stereo unspecified),103.7,7,100.0,102.2,263*,103.0
Cc1cc(C(=O)OCC(=O)NC(C)C)c(C)o1,100.4,7,102.1,101.7,269*,101.1
CCn1nnc(NC(=O)c2cccnc2Cl)n1,104.7,9,101.0,98.6,259*,97.7
Cc1ccc(C(=O)O)cc1NC(=O)c1cccs1,98.0,7,101.9,95.4,95*,98.5
O=C(CC(Nc1ccccc1)C(=O)O)c1ccccc1 (stereo unspecified),95.5,7,98.8,94.1,259*,100.7
CCCOC(=O)c1c(NC(=O)C2CCCO2)sc(C(=O)OC)c1C (stereo unspecified),54.9,0,88.3,114.2,12,102.3
Cc1cc(C)n2ncc(C(=O)NCc3ccccc3)c2n1,105.3,7,102.1,98.7,264*,99.5
CCOc1ccccc1/C=N/NC(=O)c1cccc(S(=O)(=O)N(CC)CC)c1,93.8,11,99.8,91.6,11,92.9
COc1ccc(-n2c3c(c(=O)[nH]c2=O)C(NC(C)=O)(C(F)(F)F)C(=O)N3)cc1 (stereo unspecified),76.1,16,94.6,101.6,8,99.2
CNc1nc(-c2ccc3c(c2)CCN3C(=O)c2ccc(F)cc2)cs1,109.1,12,102.3,100.2,13,103.1
O=P(COCCCCCOCP(=O)(c1ccccc1)c1ccccc1)(c1ccccc1)c1ccccc1,97.0,10,101.7,105.2,26,101.6
O=C(CCSCc1ccc(Cl)cc1)NCCc1ccccc1,93.2,12,96.9,96.7,11,102.7
CCOc1cc2oc(=O)c3c(c2cc1Cl)CCC3,114.6,74*,103.8,147.8,29,107.1
O=C(COC(=O)c1ccc(S(=O)(=O)NCc2ccco2)cc1)Nc1ccc(Cl)cn1,99.1,13,102.1,?,15,98.2
O=C(C1=C[C@H](c2coc3ccccc3c2=O)C[C@H](OCCCCO)O1)N1CCN(Cc2ccc3c(c2)OCO3)CC1,99.4,6,99.5,97.4,19,99.6
CC(C)Nc1cc(C(F)(F)F)nc(-c2ccccn2)n1,159.8,332*,94.6,273.6*[activator],33,152.7*[activator]
COc1ccc(-c2nnn(Cc3nn[nH]n3)n2)cc1OC,96.5,8,97.4,96.5,280*,96.4

# High-throughput results as filed in PubChem.
